For seven molecules, growth results are on record in PubChem BioAssay (NCI).

What all share (assay): NCI-60 one-dose screen, 48 h (100 = growth as untreated, 0 = no growth, -100 = all killed)
The test system of one experiment is SK-MEL-2 melanoma. The note with it: 10 µM unless noted.
The subject of another experiment is EKVX NSCLC. The note with it: 10 µM unless noted.
Another experiment has as its system SN12C renal. The note with it: 10 µM unless noted.
For another experiment, the system named is UO-31 renal. The note with it: 10 µM unless noted.
In the next experiment the test system is TK-10 renal. The note with it: 10 µM unless noted.
Another experiment has as its system ACHN renal. The settings on record: 10 µM unless noted.
The subject of another experiment is CAKI-1 renal. The settings on record: 10 µM unless noted.
For another experiment, the system named is A498 renal. The note with it: 10 µM unless noted.
Another experiment has as its system CCRF-CEM leukemia. The note with it: 10 µM unless noted.
A further experiment concerns MOLT-4 leukemia. The note with it: 10 µM unless noted.
A further experiment relates to SR leukemia. The note with it: 10 µM unless noted.
Another experiment relates to RPMI-8226 leukemia. The settings on record: 10 µM unless noted.
In another experiment the test system is OVCAR-8 ovarian. The note with it: 10 µM unless noted.
For a further experiment, the system named is OVCAR-5 ovarian. The note with it: 10 µM unless noted.
The test system of another experiment is OVCAR-4 ovarian. The note with it: 10 µM.
The test system of another experiment is SK-OV-3 ovarian. The settings on record: 10 µM unless noted.
For another experiment, the system named is IGROV1 ovarian. The note with it: 10 µM unless noted.
Another experiment relates to OVCAR-3 ovarian. The note with it: 10 µM unless noted.
In the next experiment the test system is HS 578T breast. The note with it: 10 µM unless noted.
The subject of a further experiment is NCI/ADR-RES ovarian. The note with it: 10 µM unless noted.

The panel holds about 83,000 compounds, 20% with a hit somewhere; the sample as a whole holds those more often.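 Values shown are percent growth following 48 h exposure of cells in 96-well plates to a single concentration of compound; below 10 was considered active.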 A number with no mark means an inactive call. Activity calls are given as the source filed them.

In the case of `COCCCNc1nc(NC(=O)c2cc(OC)cc(OC)c2)cc(-c2cccnc2)n1`, the growth was 78.8% in the experiment with SK-MEL-2 melanoma; 105% with EKVX NSCLC; 95.3% in the experiment with SN12C renal; 56.7% with UO-31 renal; 86.7% with TK-10 renal; 98.2% in the experiment on ACHN renal. Moreover, the growth in the experiment on CAKI-1 renal is 99.4%; in the experiment with A498 renal it was 67.7%; in the experiment on CCRF-CEM leukemia it was 91.7%; in the experiment with MOLT-4 leukemia, 83.5%; in the experiment on SR leukemia, 80.6%; in the experiment with RPMI-8226 leukemia, 69.3%. The growth in the experiment with OVCAR-8 ovarian was 79.3%; in the experiment with OVCAR-5 ovarian it was 95.7%; in the experiment on OVCAR-4 ovarian it was 108%; in the experiment with SK-OV-3 ovarian it was 105%; in the experiment with IGROV1 ovarian, 102%; in the experiment with OVCAR-3 ovarian it was 113%. For the same molecule, the figures for the growth in the experiment with HS 578T breast and in the experiment with NCI/ADR-RES ovarian were 95.3% and 83.5%, respectively.
`CCCCCCCCCN(CCCCCCCCC)C(C)C(=O)c1ccc2cc(Br)c3ccccc3c2c1` (configuration not stated): the growth is 125% with SK-MEL-2 melanoma; 72.6% in the experiment with EKVX NSCLC; 79.8% in the experiment with SN12C renal; 47.2% in the experiment on UO-31 renal; 93.7% in the experiment on TK-10 renal; 85.9% in the experiment with ACHN renal. Moreover, the growth was 71.5% in the experiment with CAKI-1 renal; 96.8% with A498 renal; 60.6% with CCRF-CEM leukemia; 86% in the experiment on MOLT-4 leukemia; 7.35% (active) in the experiment on SR leukemia; 68.7% in the experiment on RPMI-8226 leukemia. In addition, the growth in the experiment with OVCAR-8 ovarian was 94%; with OVCAR-5 ovarian, 80.4%; with OVCAR-4 ovarian, 85.7%; in the experiment with SK-OV-3 ovarian it was 90.8%; in the experiment with IGROV1 ovarian it was 75.7%; with OVCAR-3 ovarian, 89.1%. In addition, in the experiment with NCI/ADR-RES ovarian, the growth was 84.9%.
As for `Cc1ccc(S(=O)(=O)NCCCNc2nccc(-c3c(-c4cccc(F)c4)nc4occn34)n2)cc1`, the growth in the experiment on SK-MEL-2 melanoma was 87.8%; in the experiment with EKVX NSCLC, 78.7%; in the experiment with SN12C renal it was 70.1%; in the experiment with UO-31 renal it was 43.6%; in the experiment with TK-10 renal, 79.8%; in the experiment with ACHN renal it was 80.9%. Besides, the growth is 53.4% with CAKI-1 renal; 57.5% with A498 renal; 42.2% with CCRF-CEM leukemia; 27% in the experiment on MOLT-4 leukemia; 87.9% with SR leukemia; 54.8% in the experiment on RPMI-8226 leukemia. In addition, the growth with OVCAR-8 ovarian was 65%; in the experiment with OVCAR-5 ovarian, 96.5%; in the experiment on OVCAR-4 ovarian it was 73.4%; with SK-OV-3 ovarian, 68.3%; in the experiment on IGROV1 ovarian, 48.1%; in the experiment with OVCAR-3 ovarian, 89.7%. Besides, the growth with HS 578T breast was 68%; in the experiment with NCI/ADR-RES ovarian, 85%.
In the case of `COc1ccc(C(=O)CCC(=O)O)cc1`, the growth in the experiment on SK-MEL-2 melanoma is 102%; with EKVX NSCLC, 78.7%; with SN12C renal, 89%; in the experiment on UO-31 renal it was 71.7%; with TK-10 renal, 105%; with ACHN renal, 100%. For the same molecule, the growth is 98.4% in the experiment on CAKI-1 renal; 104% in the experiment with A498 renal; 48.6% with CCRF-CEM leukemia; 86.2% with MOLT-4 leukemia; 99.7% in the experiment with SR leukemia; 87.3% in the experiment on RPMI-8226 leukemia. The growth was 71.4% in the experiment with OVCAR-8 ovarian; 88.3% in the experiment with OVCAR-5 ovarian; 64.8% in the experiment with OVCAR-4 ovarian; 115% in the experiment with SK-OV-3 ovarian; 96.8% with IGROV1 ovarian; 79% in the experiment with OVCAR-3 ovarian. Further, the growth with HS 578T breast was 105%; in the experiment with NCI/ADR-RES ovarian it was 83.6%.
Take `CN(C)CCOc1ccc(/C(=C(/CCCl)c2ccccc2)c2ccccc2)cc1`: the growth is 48.5% in the experiment on SK-MEL-2 melanoma; 30% with EKVX NSCLC; 23.7% in the experiment with SN12C renal; 26.5% in the experiment on UO-31 renal; 49.8% in the experiment with TK-10 renal; 30.1% in the experiment with ACHN renal. In addition, the growth was 30.8% with CAKI-1 renal; 65.7% in the experiment with A498 renal; -6.69% (active) in the experiment with CCRF-CEM leukemia; -4.84% (active) in the experiment on MOLT-4 leukemia; -17% (active) in the experiment on SR leukemia; -11.4% (active) in the experiment on RPMI-8226 leukemia. Further, the growth is 26.7% with OVCAR-8 ovarian; 47% in the experiment on OVCAR-5 ovarian; 32.9% with OVCAR-4 ovarian; 33.6% in the experiment on SK-OV-3 ovarian; 30.5% in the experiment on IGROV1 ovarian; 12.9% in the experiment with OVCAR-3 ovarian. Further, the growth in the experiment with NCI/ADR-RES ovarian is 14.1%.
With `CCOC(=O)c1ccc2nc(-c3c(C)nn(-c4ccccc4)c3N3CCOCC3)[nH]c2c1`, the growth in the experiment with SK-MEL-2 melanoma is 110%; in the experiment with EKVX NSCLC, 87.5%; with SN12C renal, 90.9%; in the experiment on UO-31 renal, 69.1%; with TK-10 renal it was 147%; with ACHN renal, 86.2%. For the same molecule, the growth was 78.6% in the experiment on CAKI-1 renal; 70.4% with A498 renal; 88.8% in the experiment on CCRF-CEM leukemia; 84.4% in the experiment on MOLT-4 leukemia; 74% with SR leukemia; 84.4% in the experiment on RPMI-8226 leukemia. The growth with OVCAR-8 ovarian is 93.4%; with OVCAR-5 ovarian, 103%; in the experiment with OVCAR-4 ovarian, 87.1%; in the experiment on SK-OV-3 ovarian it was 95.3%; with IGROV1 ovarian, 81.4%; in the experiment on OVCAR-3 ovarian, 93.5%. In addition, the growth with NCI/ADR-RES ovarian is 95.9%.
Turning to `CC1Cc2ccc(OCCN(C)C)cc2C1=O` (configuration not stated), the growth is 91.9% in the experiment on SK-MEL-2 melanoma; 109% in the experiment with EKVX NSCLC; 101% with SN12C renal; 88.1% in the experiment with UO-31 renal; 84.6% in the experiment with TK-10 renal; 106% in the experiment with ACHN renal. For the same molecule, the growth with CAKI-1 renal is 98%; in the experiment with A498 renal, 91.2%; with CCRF-CEM leukemia, 103%; with MOLT-4 leukemia, 102%; in the experiment on SR leukemia it was 101%; in the experiment with RPMI-8226 leukemia, 88.4%. Further, the growth was 101% in the experiment on OVCAR-8 ovarian; 105% with OVCAR-5 ovarian; 110% in the experiment on OVCAR-4 ovarian; 97.8% with SK-OV-3 ovarian; 106% with IGROV1 ovarian; 110% in the experiment with OVCAR-3 ovarian. Also, the growth in the experiment with HS 578T breast is 97.3%; in the experiment with NCI/ADR-RES ovarian, 107%.
